Screen size: about 69,000 compounds; about 8,600 (12%) showed an effect of 50% or more. The full list was thinned out, with strong results kept by preference.
System: Plasmodium berghei
Experiment: Screen against P. berghei liver stage (PbLuc), transformed with Luciferase, at 10uM
Format: functional, HepG2
Settings: tested at 10 uM

| SMILES | INHIBITION [%] |
| --- | --- |
| Cc1ccc(C(=O)N2Cc3ccccc3C2)cc1N1CCNC1=O | 2.74 |
| c1ccc(-n2ccc(CNC3CCc4ncnn4C3)n2)cc1 (configuration not stated) | 16.45 |
| CCCc1nc2c(c(C)c(C)n2CCN(C)C)c(N)c1CC | 43.8 |
| CC(C)CC(=O)N1CCC(c2nnc3n2CCCCC3)CC1 | -16.5 |
| CC(=O)N1CCCC(c2ccc(Cc3ccccc3)cn2)C1 (configuration not stated) | 37.6 |
| CCCSc1ncc(CN(C)CCN2CCCCC2)cn1 | 32.3 |
| CCNc1ncc(C(=O)NCC2OCCc3ccccc32)cn1 (configuration not stated) | 41.5 |
| N#Cc1ccc(CNc2cnn(CCN3CCOCC3)c2)cc1 | 24 |
| CN(C)CCNC(=O)C1Cc2nc(-c3ccsc3)sc2N1CC1CC1 (configuration not stated) | -16.2 |
| Cc1nn(C)c2cnn(Cc3ccc(C(=O)NCC4CCCO4)o3)c12 (configuration not stated) | 17.6 |
| CCS(=O)(=O)N1CCC(c2nn(CCN(C)C)c3ncccc23)C1 (configuration not stated) | 9.63 |
| Cc1nccc(N2CCC(=O)N(CC3CC3)C(C(C)C)C2)n1 (configuration not stated) | 27.2 |
| Cn1cc(NC(=O)CNC(=O)N2CCN(c3ccccc3)CC2)cn1 | 21.5 |
| N#Cc1cc(Br)ccc1NC1CCN(CC(N)=O)CC1 | 45.4 |
| Cc1ccc(NC(=O)N2CC(C(=O)NC(C)C)C3(CCOCC3)C2)cc1 (configuration not stated) | 80 |
| CC(=O)NCC(=O)N1CCn2cc(CN3CCCCC3)nc2C1 | 68.8 |
| CS(=O)(=O)N[C@H]1CN(C(=O)c2cscn2)[C@@H]2CCCO[C@H]12 | 60.2 |
| O=C(CSc1ccccc1)N1C[C@@H]2CC[C@H]1CN(Cc1ccncc1)C2 | 10.4 |
| CC(=O)N1CC(C(=O)N2CCCC(Cn3ccnc3C)C2)C1 (configuration not stated) | -3.7 |

| SMILES | INHIBITION [%] |
| --- | --- |
| COc1ccccc1CN1C[C@@H](F)[C@@H](OCc2nc3ncccc3[nH]2)C1 | 50.7 |
| Cc1nn2c(N3CCCC(C#N)C3)cc(-c3ccccc3)nc2c1C (configuration not stated) | 19.5 |
| CCOc1ccc(S(=O)(=O)NCc2cccnc2N(C)C)cc1 | 67.5 |
| CCC(CC)c1nnc(NC(=O)N2CCCC(NC(C)=O)C2)s1 (configuration not stated) | 52 |
| CC[C@@H](C)[C@@H](N)C(=O)Nc1cccc(-c2cnc(N(C)C)nc2)c1 | 76.8 |
| CCOc1ccc(C(=O)NCCCNc2ncccn2)cc1 | 41.5 |
| CCOC(=O)N1CCN(c2nc(N)c3ccccc3n2)CC1 | -90.8 |
| CC1CCCCN1C(=O)CCc1nnc(-c2ccccc2)o1 (configuration not stated) | 51.5 |
| COCCNC(=O)NCc1cc(-c2ccncc2)n(C2CCCC2)n1 | 26.4 |
| COc1cccc(CN2CCC3(CC2)CCN(c2ncccn2)C3)c1 | 11.3 |
| COc1ccc2cc(C3CN(C(=O)COC(C)C)CCO3)ccc2c1 (configuration not stated) | 69.15 |
| CN(c1ccncn1)C1CC2(CCN(C(=O)c3cccs3)C2)C1 (configuration not stated) | 42.1 |
| O=C(c1cc[nH]n1)N1CCCC(c2cccc(-n3ccnc3)n2)C1 (configuration not stated) | 14.4 |
| Cc1nc(C)n(CC2CN(CCC(=O)N3CCCCC3)CCO2)n1 (configuration not stated) | 21.5 |
| CC(C)c1ccc(CNC(C)c2ccc(S(=O)(=O)N(C)C)cc2)cc1 (configuration not stated) | 52.3 |
| CCOCC(=O)N1Cc2[nH]nc(COCC3CC3)c2C1 | 2.4 |
| O=C(Nc1ccc2c(c1)OCCO2)N1CCCC1c1ccco1 (configuration not stated) | -0.87 |
| O=C(CO)N1CC[C@@H](N2CCN(c3ccccc3F)CC2)[C@H](O)C1 | 52.6 |
| CN(C)c1cc(N(C)Cc2cc(C(C)(C)C)n[nH]2)ncn1 | -82.7 |

| SMILES | INHIBITION [%] |
| --- | --- |
| CCCS(=O)(=O)N1C[C@@H](Oc2ccccn2)[C@H]2OCCC[C@H]21 | -21.1 |
| Cn1cnc2c(N3CCCC3)nc(C3CCNCC3)cc21 | 32.7 |
| Cc1cncc(C2CCN(Cc3cccn3C)CC2)n1 | 41.2 |
| O=C(c1cccc(-c2ncc[nH]2)c1)N1CCC(N2CCCC(O)C2)CC1 (configuration not stated) | 57.2 |
| O=C1CC(c2ccsc2)c2sc(C(=O)O)c(-c3ccc(F)cc3)c2N1 (configuration not stated) | -8 |
| O=S(=O)(c1ccccc1Cl)N1CCCC(c2ncc[nH]2)C1 (configuration not stated) | 21.6 |
| Cc1ncoc1C(=O)N1CCCC(c2ccc3c(N)nn(C)c3n2)C1 (configuration not stated) | 5.2 |
| CCn1cnnc1CCNc1nc(C)cc(C)c1C#N | 32.775 |
| CC(C)c1nnc2n1CC(CNCc1nnc(C(C)(C)C)o1)CC2 (configuration not stated) | 3.77 |
| Cc1ccsc1-c1nccn1C1CC(=O)N(C(C)C)C1 (configuration not stated) | 35.8 |
| CSc1nccn1-c1ccc(C(=O)NCC2CC2)cc1 | 36.1 |
| CN(CCOc1cccc(CNC(=O)C2CC2)c1)C1CCOCC1 | 29.2 |
| Cc1ncnc2c1CCN(CC1CCOC1)CC2 (configuration not stated) | 18.3 |
| CCOc1ccccc1-n1c(-c2cn(CC)nc2C)n[nH]c1=O | 18 |
| O=C(CCn1ccc2ccc(Br)cc21)NCc1ccc(C(=O)O)cc1 | 15.1 |
| Cc1cc(C)n(CC2CN(Cc3ccccn3)CCO2)n1 (configuration not stated) | 12.415 |
| CSC1(CNC(=O)N(C)Cc2ccc(Cl)s2)CCOCC1 | 19.1 |
| CC(=O)N1CCN(c2ccnc(C)n2)CC(COc2ccccc2)C1 (configuration not stated) | 1.11 |
| Cc1cc(C)n(CC(=O)NC(Cc2ccsc2)c2ccccn2)c(=O)n1 (configuration not stated) | 54 |

— ChEMBL document CHEMBL4513216, “Probing the Open Global Health Chemical Diversity Library for Multistage-Active Starting Points for Next-Generation Antimalarials” (ACS Infect Dis, 2020)
